Laboratory results: PubChem BioAssay (NCATS)
Results filed as inconclusive are left out. Unmarked numbers belong to inactive results. Active and inactive are the calls of the source. The call rests on the fitted dose curve.

assay: Cell Viability - MRC5 (AID 434); conditions: MRC5 lung fibroblast viability, qHTS;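 further: potency reflects cytotoxicity seen as loss of intracellular ATP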
Excerpt: NIH Chemical Genomics Center [NCGC]
NIH Molecular Libraries Screening Centers Network [MLSCN]
National Institutes of Environmental Health Sciences [NIEHS]
National Toxicology Program [NTP]
We have developed a 1536-well cell-based assay for quantitative high throughput screening (qHTS) against a number of cell lines to determine in vitro cytotoxicity of small molecules. This particular assay uses the MRC5 cell line which is derived from normal human lung fibroblasts.
NCGC Assay Protocol Summary:
The CellTiter-Glo luminescent cell viability assay (Promega) is a homogeneous method to measure the number of viable cells in culture. The end point readout of this assay is based on quantitation of intracellular ATP, an indicator of metabolic activity, using the luciferase reaction. Luciferase catalyzes the oxidation of beetle Luciferin to oxyluciferin and light in the presence of ATP. The luminescent signal is proportional to amount of ATP present.
Using the CellTiter-Glo luminescent cell viability assay, the amount of cellular ATP was measured in the MRC5 cell line with complete culture medium following compound treatment for 40 hours. The assay was performed in opaque white Kalypsys 1536-well plates. In the screen, tamoxifen and doxorubicin were used as positive controls. Library compounds were measured for their ability to cause acute toxicity in the cell line, as reflected by a decrease in intracellular ATP levels, in a concentration-dependent manner. Data were normalized to the controls for basal activity (DMSO only) and 100% inhibition (100 uM tamoxifen). AC50 values were determined from concentration-response data modeled with the standard Hill equation.
qHTS protocol for CellTiter Glo MRC5 cellular assay
[Step] [Parameter] [Value] [Description]
1. Reagent; 5 uL; 1500 MRC5 cells/well
2. Time; 5 hr; 37 °C incubation
4. Controls; 23 nL; Tamoxifen 0.34 uM to 100 uM & Doxorubicin 0.02 nM to 100 uM
5. Time; 40 hr; 37 °C incubation
6. Reagent; 5 uL; CellTiter Glo reagent
7. Time; 20 min; Room Temperature
8. Detection; Luminescence; Viewlux plate reader
Keywords: cell viability, cytotoxicity, MRC5 cell line, luminescence, NTPHTS, NTPHTS_NCGC, NIEHS, EPA, DSSTox, MLSMR, MLSCN, NIH Roadmap, qHTS, NCGC
Potency means the concentration at half of the fitted maximal effect.

Row | SMILES | Potency
1 | N=C(N)c1ccc(OCCCCCOc2ccc(C(=N)N)cc2)cc1 | > 92 µM
2 | CCc1cc(C(N)=S)ccn1 | > 92 µM
3 | Cc1cc(NS(=O)(=O)c2ccc(N)cc2)no1 | > 92 µM
4 | CC1=NN(c2ccccc2)C(=O)C1 | > 92 µM
5 | CN(C)c1ccc(C(=C2C=CC(=[N+](C)C)C=C2)c2ccc(N(C)C)cc2)cc1 | 4.08 µM (active)
6 | O=C(O)c1cc(=O)[nH]c(=O)[nH]1 | > 92 µM
7 | O=C(N[C@H](CO)[C@H](O)c1ccc([N+](=O)[O-])cc1)C(Cl)Cl | > 92 µM
8 | Cc1ccnc2c1NC(=O)c1cccnc1N2C1CC1 | > 92 µM
9 | Cc1nnc(NS(=O)(=O)c2ccc(N)cc2)s1 | > 92 µM
10 | COc1ccc2cc3[n+](cc2c1OC)CCc1cc2c(cc1-3)OCO2 | > 92 µM
11 | CC(=O)[C@H]1CC[C@H]2[C@@H]3CCC4=CC(=O)CC[C@]4(C)[C@H]3CC[C@]12C | > 92 µM
12 | Cc1ncc([N+](=O)[O-])n1CCO | > 92 µM
13 | CC[C@H](C)C(=O)O[C@H]1C[C@@H](C)C=C2C=C[C@H](C)[C@H](CC[C@@H]3C[C@@H](O)CC(=O)O3)[C@H]21 | > 92 µM
14 | NC(N)=NC(N)=NCCc1ccccc1 | > 92 µM
15 | NNC(=O)c1ccncc1 | > 92 µM
16 | Cc1noc(NS(=O)(=O)c2ccc(N)cc2)c1C | > 92 µM
17 | C[C@]12C=CC(=O)C=C1CC[C@@H]1[C@@H]2C(=O)C[C@@]2(C)[C@H]1CC[C@]2(O)C(=O)CO | > 92 µM
